± gives the standard deviation.
Assays:
[1] = test system: MILI (PIWIL2) piRISC loaded with piRNA #1 (26 nt); test: pre-steady-state target cleavage rate (min^-1); guide: piRNA #1 5'p-UGAGGUAGUAGGUUGUAUAGUAUCCA; higher = faster piRNA-guided slicing of the target; settings: auxiliary factor: 500 nM mouse GTSF1;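 note: 1 nM active piRISC with 0.1 nM target library at 33 °C single turnover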
How it was run: (§1)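 Cleave-'n-Seq measured uncleaved targets by sequencing after a transcribed, DNA-blocked target RNA library […] was mixed with 1 nM active affinity-purified piRISC holding one synthetic guide, with or without 500 nM GTSF1 partner protein, at 33 °C in HEPES–potassium acetate buffer for 0–8 or 0–960 min. Counts were normalised to depth and to weakly complementary targets, three trials were pooled, and k3 was capped at 0.0001 min^-1. A burst-and-steady-state fit gave the pre-steady-state cleavage rate.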

[2] = test system: EfPiwi piRISC loaded with piRNA #1 (26 nt); test: pre-steady-state target cleavage rate (min^-1); auxiliary factor: 500 nM Ephydatia muelleri Gtsf1; guide: piRNA #1 5'p-UGAGGUAGUAGGUUGUAUAGUAUCCA; MIWI and MILI are mouse PIWI proteins and EfPiwi is from a freshwater sponge; tags in brackets are library labels; higher = faster piRNA-guided slicing of the target
How it was run: as §1

Sequence | pre-steady-state target cleavage rate [1] | pre-steady-state target cleavage rate [2]
GGAGAGGAUACUAUAUAACCUACUACCUCA | 0.167 ± 0.01 | 0.109 ± 0.041
GGAGACGAAACUAUACUACCUACUACCUCA | 0.132 ± 0.02 | 0.00498 ± 0.0023
GGAGACCAUACUAUACAACCUACUACCUAA | 0.139 ± 0.015 | 0.0194 ± 0.0072
GGAGACCUAACUAUACAACCUACUACGAGA | 0.0403 ± 0.019 | 0.00515 ± 0.0032
GGAGUGGAUACUAUACAACCAAGUACCUCA | 0.00277 ± 0.0018 | 0.00281 ± 0.0018
GGAGACGAUACUAUACAACCUCUACCUCA | 0.0213 ± 0.0044 | 0.00608 ± 0.0025
GGAGACGAUACUAUACAACCUACUACCUCCA | 0.214 ± 0.014 | 0.02 ± 0.0073
GGAGUCGAUACUAUACAAGCUACUACCUCA | 0.142 ± 0.011 | 0.00581 ± 0.0024
GGAGUGGAUAGCUAUACAACCUACUACCUCA | 0.0528 ± 0.0074 | 0.00584 ± 0.0033
GGAGACCUUACUAUACAACCUACUAGGAGA [g6:g22:cont:t1A] | 0.00747 ± 0.0032 | 0.00279 ± 0.0024
GGAGACCUAUGAUAUGUACCUACAUGGAGA [g8:g13:cont:t1A] | < 0.0001 | < 0.0001
GGAGACCUAUGGAUACAACCUACUACCUCA | 0.0189 ± 0.0046 | 0.00946 ± 0.005
GGAGACGCUACUAUACAACCUACUACCUCA | 0.228 ± 0.019 | 0.163 ± 0.051
GGAGUGCAUACUAUACAACGUACUACCUCA | 0.0301 ± 0.0044 | 0.00739 ± 0.0027
GGAGAGGAUACUGUACAACCUACUACCUCA | 0.121 ± 0.012 | 0.0789 ± 0.029
GGAGAGGAAACUAUACUACCUACUACCUCA | 0.239 ± 0.025 | 0.00544 ± 0.0027
GGAGAGGAUACUAUACAACCAACUACCUCA | 0.00747 ± 0.0023 | 0.00561 ± 0.002
GGAGACCAUACUAUACAUCCUACUACCUCA | 0.302 ± 0.025 | 0.00918 ± 0.0027
GGAGACGAUACUAUCACAACCUACUACCUCA | 0.221 ± 0.017 | 0.0153 ± 0.0062
GGAGACCUAACUAUACAACCUACUACUCUCA | 0.208 ± 0.028 | 0.00491 ± 0.0044
GGAGACGAUACUAUACAACCAUCUACCUCA | 0.00466 ± 0.003 | 0.00359 ± 0.001
GGAGUGCAUACUAUACAACCUUCUACCUCA | 0.00996 ± 0.002 | 0.00467 ± 0.0029
GGAGUGGAUACUAAACAACGUACUACCUCA | 0.0219 ± 0.0031 | 0.00304 ± 0.0013

Sequence | pre-steady-state target cleavage rate [1] | pre-steady-state target cleavage rate [2]
GGAGACCAUACUAUUCAACCUACUACCUCA | 0.189 ± 0.016 | 0.0056 ± 0.0032
GGAGAGGAUACUAAUCAACCUACUACCUCA | 0.148 ± 0.011 | 0.00473 ± 0.0039
GGAGAGGAUACUAUACAACCUACGUACCUCA | 0.0773 ± 0.012 | 0.00321 ± 0.0014
GGAGACGAUACUAUACAAACUACUACCUCA | 0.245 ± 0.015 | 0.00656 ± 0.0025
GGAGAGGAUACUAUACAACCCACUACCUCA | 0.0214 ± 0.0051 | 0.00601 ± 0.0024
GGAGAGGAUACUAAACAACCUACUUCCUCA | 0.0102 ± 0.0039 | 0.00239 ± 0.0016
GGAGACCAUAGUAAACAACCUACUACCUCA | 0.0682 ± 0.009 | 0.00482 ± 0.0034
GGAGAGGAUACUAUACAACCUACUACCCCA | 0.119 ± 0.02 | 0.00713 ± 0.0022
GGAGACCAUACUUUACAACCUAGUACCUCA | 0.119 ± 0.025 | 0.00535 ± 0.0043
GGAGACGAUACUAUACAACCUACCACCUCA | 0.122 ± 0.018 | 0.00631 ± 0.0033
GGAGACCUAUCUAUACAACCUACUACCCCA | 0.123 ± 0.02 | 0.00444 ± 0.0032
GGAGACCUAACUAUACAACCUACUACGUGA | 0.0518 ± 0.018 | 0.0069 ± 0.0046
GGAGAGGAAACUUUACAACCUACUACCUCA | 0.224 ± 0.031 | 0.0107 ± 0.0049
GGAGAGGAUACAAUACAACCUACAACCUCA | 0.115 ± 0.015 | 0.00231 ± 0.0018
GGAGUGGAAACUAUACAACCUACUACCUCA | 0.225 ± 0.02 | 0.0504 ± 0.018
GGAGACCUAACUUUACAACCUAGUACCUCA | 0.0141 ± 0.0091 | 0.00417 ± 0.0038
GGAGUGGAAACUAUACUACCUACUACCUCA | 0.193 ± 0.016 | 0.00676 ± 0.0042
GGAGACCUAUCUAUACAACCCACUACCUCA | 0.0169 ± 0.0041 | 0.00474 ± 0.0043
GGAGACCUAUGCAUACAACCUACUACCUCA | 0.0358 ± 0.0081 | 0.0042 ± 0.0037
GGAGACGAUACUAUACAACCUAGUACCUCA | 0.0648 ± 0.014 | 0.00506 ± 0.0014
GGAGACCUUACUAUACAACCUACUACCGUCA | 0.132 ± 0.02 | 0.0112 ± 0.0047
GGAGAGGAUACUAUACAUCCAACUACCUCA | 0.0065 ± 0.0019 | 0.00419 ± 0.0022
GGAGAGGAUACUAUACUAGCUACUACCUCA | 0.113 ± 0.011 | 0.00387 ± 0.0029

From the supplement of paper PMC10338343
